Compound activity deposited in PubChem BioAssay by National Center for Advancing Translational Sciences (NCATS).
TrxR1 substrate: rat thioredoxin reductase 1 substrate activity. O89049. purified TrxR1 substrate turnover, NADPH consumption readout. Potency, µM (top dose mostly 114 µM). hit rate 0.01% among 390,000. AID 588456; also: nearly all actives have a fitted effect of over 50% in size
Target sequence (O89049 whole entry, looked up): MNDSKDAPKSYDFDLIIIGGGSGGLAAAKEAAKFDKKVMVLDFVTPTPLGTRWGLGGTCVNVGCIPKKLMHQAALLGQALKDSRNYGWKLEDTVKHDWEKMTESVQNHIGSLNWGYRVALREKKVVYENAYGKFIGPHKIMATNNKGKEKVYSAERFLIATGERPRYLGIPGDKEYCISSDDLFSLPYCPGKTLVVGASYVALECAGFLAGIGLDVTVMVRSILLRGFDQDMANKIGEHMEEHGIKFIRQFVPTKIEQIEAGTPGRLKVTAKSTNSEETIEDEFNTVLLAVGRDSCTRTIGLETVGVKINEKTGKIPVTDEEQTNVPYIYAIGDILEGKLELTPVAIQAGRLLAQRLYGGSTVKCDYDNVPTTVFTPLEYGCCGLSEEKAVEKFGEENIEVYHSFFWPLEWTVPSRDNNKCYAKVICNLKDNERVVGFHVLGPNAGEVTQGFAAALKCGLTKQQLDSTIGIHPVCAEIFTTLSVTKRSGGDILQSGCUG
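Rat TrxR1, dispensed at 90 nM, was prereduced with 400 uM NADPH (final) for 5 min at ~22 deg C, then incubated with compound 15 min before 400 uM selenite. A first-read NADPH fluorescence drop versus no-compound background flagged substrates.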
FBPA coupling cs: inhibits coupling enzyme system, counter-screen for aldolase hits; activity change, negative = inhibition, % at 58.2 µM, hits read low; coupling enzyme system counterscreen, AmpLite Red fluorescence; hit rate 0.67% among 290,000; in the data active = activity change below about -30%
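Counterscreen lacking aldolase: glyceraldehyde-3-phosphate coupling-enzyme reagent preincubated 10 min at RT with compound (at 57.5 uM final), then substrate/coupling system with AmpLite Red added; fluorescence read at 525/598 nm after 20 min RT.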
GALK inh: blocks human galactokinase activity | P51570 | Purified GALK, Kinase-Glo residual ATP luminescence | Potency, µM (top dose mostly 57.5 µM), usual class: inhibitors | hit rate 0.007% among 270,000 | AID 1868
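Kinase-Glo Plus luminescence measured ATP left after a 1 h room-temperature reaction. The reaction used 5 nM GALK, 100 uM galactose and 35 uM ATP at pH 8.0 (20 mM HEPES, 5 mM MgCl2, 60 mM NaCl, 1 mM DTT, 0.01% BSA).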
Gal4-VP16 FLuc: Gal4-VP16 reporter inhibition counter-screen | Drosophila S2 Gal4-VP16 UAS-luciferase, luminescence, 20 h | Potency, µM (highest dose often 53.6 µM), usual class: inhibitors | hit rate 3.5% among 310,000 | AID 2546;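 also: Gal4-VP16 expression switched on by copper sulfate through the metallothionein promoter; nearly all actives have a fitted effect of over 50% in size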
rTrxR1 inhibitor: blocks rat thioredoxin reductase 1 | O89049 | recombinant rTrxR1, NADPH fluorescence consumption, selenite substrate | Potency, µM (series often up to 114 µM), most hits filed as inhibitors | hit rate 1% among 390,000 | AID 588453; also: nearly all actives have a fitted effect of over 65% in size
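Rat TrxR1 (90 nM in the dispensed reagent) was pre-reduced with 400 uM NADPH for 5 min at room temperature, then incubated with compound for 15 min. After 400 uM selenite was added, NADPH fluorescence (Ex 340/Em 450 nm) was followed for 8 min.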
RORgamma inh: ROR gamma (mouse) transcription inhibition. Drosophila S2 Gal4-RORgamma UAS-luciferase reporter, 20 h. hit rate 5.4% among 310,000. Potency, µM (highest dose often 53.6 µM), hits mostly inhibitors; also: nearly all actives have a fitted effect of over 60% in size
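Drosophila Schneider cells stably carrying a metallothionein-driven Gal4 DBD–ROR gamma fusion and a UAS-Photinus luciferase reporter were exposed to compound for 1 hr, then induced with copper sulfate (700 uM final) for 20 hr at ambient temperature before luminescence reading.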
Large screens that a line does not name were inactive. Hits are enriched below; roughly 5.9% of the tested compounds scored in any of these assays. Unless noted, calls follow the shape of the dose curve; as a rule, active = well fitted curve in the direction sought with a large enough effect; inconclusive = small, poorly fitted or top-dose-only effect, or another doubt; inactive = no such curve, though single readings can be large; an effect the other way counts as inactive or inconclusive.

COc1ccc(/C=C2/C(=O)N(c3nc4ccccc4s3)N=C2CSc2ccc(Cl)cc2)cc1	Gal4-VP16 FLuc 13µM, RORgamma inh 14µM
COc1ccc(C(=O)NC(=S)Nc2ccccc2F)cc1	Gal4-VP16 FLuc 11.2µM, rTrxR1 inhibitor inconclusive, RORgamma inh 4.47µM
CCCC(=O)NC(=S)Nc1cccc(NC(=O)c2ccccc2Cl)c1	Gal4-VP16 FLuc inconclusive, RORgamma inh inconclusive
CCC1Sc2ccc(S(=O)(=O)Nc3ccc(OC)c(OC)c3)cc2NC1=O (configuration not stated)	Gal4-VP16 FLuc 8.9µM, RORgamma inh inconclusive
CCOc1ccc(CNC(=O)C2CCCN(c3nn4cc(-c5ccc(F)cc5)nc4s3)C2)cc1 (configuration not stated)	none (no result: FBPA coupling cs, GALK inh, Gal4-VP16 FLuc, RORgamma inh)
O=C(O)CN(CC(=O)O)c1ccccc1OCCOc1ccccc1N(CC(=O)O)CC(=O)O	none (no result: TrxR1 substrate, GALK inh, rTrxR1 inhibitor)
COc1cccc(-c2cc(C(=O)N3CCc4ccccc4C3)[nH]n2)c1	RORgamma inh 1.1µM
Cc1cc(C)n2cc(COc3ccc4ccccc4c3)nc2n1	none (no result: GALK inh)
O=C(Nc1ccc(-c2nc3ccccc3s2)c(O)c1)C1=COCCO1	Gal4-VP16 FLuc inconclusive, RORgamma inh 0.5µM
CCOc1cccc(N)c1	none (no result: FBPA coupling cs, GALK inh)
Cc1cc(Sc2nnc(N)s2)c2ccccc2n1	Gal4-VP16 FLuc 11µM, rTrxR1 inhibitor 8.9µM, RORgamma inh 7.9µM
COc1ccc(C2/C=C\CN(C(=O)C3CC3)[C@H](Cc3ccccc3)C(=O)N2Cc2ccc(F)cc2)cc1 (some centres not stated)	RORgamma inh 11.2µM
CCOc1ccccc1NC(=S)N1CCN(c2cccc(OC)c2)CC1	Gal4-VP16 FLuc inconclusive, RORgamma inh 12.6µM
O=C(OCCN1C(=O)c2ccccc2C1=O)C1CC(O)CN1S(=O)(=O)c1ccc(Cl)cc1 (configuration not stated)	none (no result: FBPA coupling cs, GALK inh, Gal4-VP16 FLuc, RORgamma inh)
CCc1ccc(OC)c(S(=O)(=O)Nc2ccc(Cc3ccncc3)cc2)c1	Gal4-VP16 FLuc 2.2µM, RORgamma inh inconclusive
O=c1c2c(-c3cccs3)csc2ncn1/N=C/c1ccccn1	none (no result: FBPA coupling cs, GALK inh, Gal4-VP16 FLuc, RORgamma inh)
COc1ccc(Cl)cc1NC(=S)NC1CCCC1	Gal4-VP16 FLuc 7.08µM, RORgamma inh 10µM
CCOC(=O)N1N=C(c2ccc(C)cc2)CC1(O)C(F)(F)F (configuration not stated)	Gal4-VP16 FLuc 6.3µM, RORgamma inh 6.3µM
CCOC(=O)N1CCN(C(=O)Nc2cccc3ccccc23)CC1	none
COc1ccc(S(=O)(=O)N(C)C[C@H]2Oc3ccc(NS(=O)(=O)c4cn(C)cn4)cc3C(=O)N([C@H](C)CO)C[C@@H]2C)cc1	none (no result: FBPA coupling cs, GALK inh, Gal4-VP16 FLuc, RORgamma inh)
C=CCOC(=O)/C=C/C(=O)NC(N)=O	Gal4-VP16 FLuc inconclusive, rTrxR1 inhibitor inconclusive, RORgamma inh 20µM
COc1ccc2[nH]c(C)c(C(=O)CN3CCN(C(=O)c4ccco4)CC3)c2c1	rTrxR1 inhibitor 28.2µM
O=c1c(C(c2ccc(O)cc2)c2c(O)nc3n(c2=O)CCCS3)c(O)nc2n1CCCS2	rTrxR1 inhibitor 3.5µM
CCN(CC)C(=O)CSc1nc2sc3c(c2c(=O)n1CCCOC)CCC3	none
Cc1cc2[nH]c(=O)cc(-c3ccccc3)n2n1	Gal4-VP16 FLuc 17.8µM, RORgamma inh 11.2µM
COc1cc(NS(=O)(=O)c2ccc(N/C=C(\C=O)c3nc4ccccc4o3)cc2)nc(OC)n1	Gal4-VP16 FLuc inconclusive, RORgamma inh 8.91µM
COC(=O)Cc1ccc(NC(=S)NCc2ccccc2Cl)cc1	Gal4-VP16 FLuc inconclusive, RORgamma inh inconclusive
CCOC(=O)c1ccc(NC(=O)c2nc[nH]c2C(=O)N2CCC(C)CC2)cc1	Gal4-VP16 FLuc inconclusive, RORgamma inh 10µM
CCN(CC)CCNc1ncnc2c1[nH]c1ccc(OC)cc12	none (no result: TrxR1 substrate, rTrxR1 inhibitor)
C/C(=N\Nc1ccccn1)c1ccc(N2CCOCC2)cc1	Gal4-VP16 FLuc inconclusive, RORgamma inh 7.1µM
O=C(Nc1c2c(nn1-c1ccc([N+](=O)[O-])cc1)CS(=O)(=O)C2)c1ccco1	Gal4-VP16 FLuc inconclusive
CCCCCCc1cc2cc(C(=O)NCc3ccccc3)c(=N)oc2cc1O	Gal4-VP16 FLuc inconclusive, RORgamma inh inconclusive
CC1=NN(c2ccc(C(=O)O)cc2)C(=O)/C1=C\c1ccc(OC(=O)c2cccs2)cc1	rTrxR1 inhibitor inconclusive, RORgamma inh 11µM
C/C(=N/Nc1cc(-c2ccccc2)nc(-c2ccccc2)n1)c1ccc(O)cc1	none
